Test [1] is described as follows: ATG_XTT_Cytotoxicity: Cytotoxicity Assessment in the Attagene TRANS-FACTORIAL HepG2 Assay (AID 2283584).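 On AC50: XTT signal for cell number as viability in transfected HepG2 cells; cells exposed to compound for 24 h before reading; active means loss of viability signal versus DMSO baseline.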 The procedure, abridged:
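HepG2 cells transiently transfected with GAL4-UAS multiple reporter units, dosed 24 h; cytotoxicity read by XTT as loss of signal versus DMSO baseline.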

The nature of test [2]: TOX21_p53_BLA_p2_viability: Viability Assessment in the Tox21 HCT-116 p53 Agonism Beta-lactamase Assay, Phase 2 (AID 2283591).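 Further: compound exposure lasted 16 h at 37 °C; actives lower the ATP signal meaning cytotoxicity.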 The procedure, abridged:
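HCT-116 p53-bla cells (4000/well) rested 5 h at 37C, then received compounds in DMSO (217-fold dilution) for 16 h at 37C, 5% CO2. After the CCF4 read, CellTiter-Glo was added; ATP luminescence was read after 30 min at room temperature.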

Test [3] deals with Cellular tumor antigen p53 (Homo sapiens) (UniProt P04637). The test is described as follows: TOX21_p53_BLA_p2_ratio: Tox21 HCT-116 p53 Agonism Beta-lactamase Assay, Ratio, Phase 2 (AID 2283592). Summed up:
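HCT-116 cells with p53-responsive beta-lactamase reporter, 4000 cells/well, preincubated 5 h, then compound in DMSO (217-fold dilution) for 16 h at 37C. CCF4-AM substrate 2 h at room temperature; 460/530 nm emission ratio fitted upward versus DMSO.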

A short description of test [4]: TOX21_p53_BLA_p3_viability: Viability Assessment in the Tox21 HCT-116 p53 Agonism Beta-lactamase Assay, Phase 3 (AID 2283593).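 Further: cells exposed to compound for 16 h before reading.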 Summed up:
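HCT-116 cells (4000/well) rested 5 h at 37C, then got DMSO compounds by pin tool (217-fold dilution) for 16 h at 37C, 5% CO2. After the bla read, CellTiter-Glo was added and luminescence read at 30 min, room temperature.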

In test [5] the target is Cellular tumor antigen p53 (Homo sapiens) (UniProt P04637). The test is described as follows: TOX21_p53_BLA_p3_ratio: Tox21 HCT-116 p53 Agonism Beta-lactamase Assay, Ratio, Phase 3 (AID 2283596). Summed up: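 HCT116 p53-bla cells (4000/well) given compound in DMSO (217-fold dilution) after 5 h, incubated 16 h at 37C. CCF4-AM substrate 2 h at room temperature; 460/530 nm emission ratio, gain fitted against DMSO.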

“And” between values parts separate entries of the source, which are not always exact repeats. Equal entries are not always repeated. Results filed as inconclusive are left out. The source made the active and inactive calls. How the source made its calls: active means hit-call score of the fitted dose curve at least 0.9, where 1 is the maximum; inconclusive means response in the unintended direction; inactive means score below 0.9.

Chain of Cellular tumor antigen p53 (Homo sapiens) (P04637 whole entry, looked up): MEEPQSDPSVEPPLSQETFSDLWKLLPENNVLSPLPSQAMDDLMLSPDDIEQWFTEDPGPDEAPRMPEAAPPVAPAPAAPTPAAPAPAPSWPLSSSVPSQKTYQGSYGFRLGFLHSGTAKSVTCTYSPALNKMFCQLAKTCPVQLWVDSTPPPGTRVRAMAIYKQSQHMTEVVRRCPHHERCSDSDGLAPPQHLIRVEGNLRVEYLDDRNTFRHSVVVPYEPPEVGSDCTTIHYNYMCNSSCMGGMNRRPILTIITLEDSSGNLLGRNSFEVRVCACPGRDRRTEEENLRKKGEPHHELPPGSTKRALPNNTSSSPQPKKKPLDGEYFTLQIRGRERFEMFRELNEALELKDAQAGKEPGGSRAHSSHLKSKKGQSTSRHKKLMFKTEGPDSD

Turning to `CCCCCCCCCCCCBr`, the compound was called inactive in test [1], in test [2], in test [3] and in test [4].

As to `CN(C1CCCCC1)C1CCCCC1`, in test [1], the compound was called inactive.

For the compound `O=[N+]([O-])c1ccccc1O`, the call in test [1], in test [2], in test [3] and in test [4] was inactive.

Regarding `CCCCCCCCCCCCCl`, the compound was called inactive in test [1], in test [2], in test [3], in test [4] and in test [5].

For the compound `CCCCOC(C)=O`, the compound was called inactive in test [1], in test [2], in test [3], in test [4] and in test [5].

With `O=[N+]([O-])c1c2ccccc2cc2ccccc12`, the compound was classed as inactive in test [1], in test [2], in test [3], in test [4] and in test [5].

By AC50 is commonly meant the midpoint of the concentration-response curve, whichever way the signal moves. In the case of `CC(C)CC(C)(c1ccc(O)cc1)c1ccc(O)cc1`, the AC50 is 25.9 µM (active) in test [1]; 23.7 µM (active) and 75.4 µM (active) in test [2]; 41.7 µM (active) and 71.7 µM (active) in test [3]; 57.9 µM (active) and 73.5 µM (active) in test [4]; 45.2 µM (active) and 86.9 µM (active) in test [5].

Take `CCC[CH2][Sn]([CH2]CCC)([CH2]CCC)[CH2]CCC`: the AC50 in test [1] was 33.9 µM (active); in test [2], 30.1 µM (active); in test [4], 20.2 µM (active); in test [5] it was 29.6 µM (active). The result in test [3] was inactive.

Take `OCC(c1ccc(Cl)cc1)c1ccc(Cl)cc1`: the outcome in test [1], in test [4] and in test [5] was inactive. Further, the AC50 in test [2] was 69.5 µM (active); in test [3] it was 80.1 µM (active).

For the compound `CCC[N+](CCC)(CCC)CCC`, the compound was classed as inactive in test [1], in test [2], in test [3], in test [4] and in test [5].

With `C=CC(=O)[O][Sn]([CH2]CCC)([CH2]CCC)[CH2]CCC`, the AC50 in test [1] was 1.09 µM (active); in test [2], 1.86 µM (active); in test [3] it was 13.5 µM (active); in test [4], 1.64 µM (active); in test [5], 13.6 µM (active).

On to `CCOC(=O)OC1=C(c2cc(C)ccc2C)C(=O)NC12CCC(OC)CC2` (centres undefined), for which the compound was classed as inactive in test [1], in test [2] and in test [4]. In addition, the figures for the AC50 in test [3] and in test [5] were 46.1 µM (active) and 52.6 µM (active), respectively.

(Values after PubChem BioAssay (EPA / NIEHS).)
